# From PMC7862700, “An all-to-all approach to the identification of sequence-specific readers for epigenetic DNA modifications on cytosine”
# Key:
# Test in all cases: DAPPL (digital affinity profiling via proximity ligation, sequencing); 10 mM Tris-HCl pH 7.5, 50 mM NaCl, 1 mM DTT, 4% glycerol, room temperature, 30 min; GST-TFs on glutathione beads, 16-mer random dsDNA library, 0.1% formaldehyde crosslink after washing; high values mean tight binding
# Settings in all cases: protein: recombinant; tags: N-terminal GST; dsDNA, one strand shown
# FLI1 = molecular target: T1, FLI1 (Homo sapiens, UniProt Q01543 1-452)
# T1 sequence: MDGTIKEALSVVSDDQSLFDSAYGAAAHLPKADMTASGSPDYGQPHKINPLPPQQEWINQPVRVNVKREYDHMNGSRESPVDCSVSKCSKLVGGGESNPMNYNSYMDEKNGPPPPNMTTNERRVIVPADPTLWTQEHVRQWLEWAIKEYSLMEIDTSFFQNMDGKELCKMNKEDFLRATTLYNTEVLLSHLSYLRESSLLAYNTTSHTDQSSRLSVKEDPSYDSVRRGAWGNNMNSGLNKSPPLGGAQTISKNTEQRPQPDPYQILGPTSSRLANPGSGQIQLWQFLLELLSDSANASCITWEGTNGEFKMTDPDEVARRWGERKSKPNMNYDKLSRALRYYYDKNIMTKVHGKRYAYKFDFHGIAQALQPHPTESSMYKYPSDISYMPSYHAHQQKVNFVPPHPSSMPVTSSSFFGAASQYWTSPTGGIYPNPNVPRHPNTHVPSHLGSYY
# In short: (§1)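 After expression in yeast as GST fusions, human transcription factors were bound to glutathione beads, DNA-barcoded and mixed with a tag-only sample. The pools were incubated with 200 nmole of a 16-mer random double-stranded DNA library in Tris/NaCl/DTT/glycerol buffer (30 min, room temperature), washed and crosslinked with 0.1% formaldehyde. Proximity ligation with BsaI/T4 ligase ran for 1 h at 37 °C, before PCR amplification and sequencing on an Illumina NextSeq500. Binding signal is a hexamer's read frequency for a factor divided by its frequency for the tag-only sample.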
# GABPA = molecular target: T2, GABPA (Homo sapiens, UniProt Q06546 1-454)
# T2 sequence: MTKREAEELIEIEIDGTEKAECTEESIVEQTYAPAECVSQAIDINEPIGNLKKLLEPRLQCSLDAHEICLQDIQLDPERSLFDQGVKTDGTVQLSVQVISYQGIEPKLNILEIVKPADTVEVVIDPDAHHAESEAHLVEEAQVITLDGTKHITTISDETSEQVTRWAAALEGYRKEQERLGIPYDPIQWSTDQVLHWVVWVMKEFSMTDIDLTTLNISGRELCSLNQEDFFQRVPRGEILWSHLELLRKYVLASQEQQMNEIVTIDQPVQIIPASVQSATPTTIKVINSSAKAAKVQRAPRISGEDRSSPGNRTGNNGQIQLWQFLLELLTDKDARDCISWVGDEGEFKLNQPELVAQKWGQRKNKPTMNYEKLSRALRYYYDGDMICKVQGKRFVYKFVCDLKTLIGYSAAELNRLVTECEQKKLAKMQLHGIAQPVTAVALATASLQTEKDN
# In short: as §1
# ERG = molecular target: T3, ERG (Homo sapiens, UniProt P11308 1-479)
# T3 sequence: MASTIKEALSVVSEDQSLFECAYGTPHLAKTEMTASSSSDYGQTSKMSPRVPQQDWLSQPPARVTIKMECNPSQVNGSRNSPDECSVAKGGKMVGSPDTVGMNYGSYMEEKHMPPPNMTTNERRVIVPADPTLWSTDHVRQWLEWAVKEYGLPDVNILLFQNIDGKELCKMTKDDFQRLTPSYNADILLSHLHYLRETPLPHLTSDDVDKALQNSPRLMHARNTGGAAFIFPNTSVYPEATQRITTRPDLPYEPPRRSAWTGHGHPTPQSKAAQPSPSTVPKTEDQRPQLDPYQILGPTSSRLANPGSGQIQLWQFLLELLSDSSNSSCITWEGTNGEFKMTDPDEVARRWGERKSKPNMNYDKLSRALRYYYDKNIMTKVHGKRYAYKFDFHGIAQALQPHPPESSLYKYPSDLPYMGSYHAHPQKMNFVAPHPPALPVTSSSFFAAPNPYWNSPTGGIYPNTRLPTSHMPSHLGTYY
# In short: as §1
# ELF1 = ELF1 (Homo sapiens, UniProt P32519 1-619)
# In short: as §1
# EHF = molecular target: T4, EHF (Homo sapiens, UniProt Q9NZC4 1-300)
# T4 sequence: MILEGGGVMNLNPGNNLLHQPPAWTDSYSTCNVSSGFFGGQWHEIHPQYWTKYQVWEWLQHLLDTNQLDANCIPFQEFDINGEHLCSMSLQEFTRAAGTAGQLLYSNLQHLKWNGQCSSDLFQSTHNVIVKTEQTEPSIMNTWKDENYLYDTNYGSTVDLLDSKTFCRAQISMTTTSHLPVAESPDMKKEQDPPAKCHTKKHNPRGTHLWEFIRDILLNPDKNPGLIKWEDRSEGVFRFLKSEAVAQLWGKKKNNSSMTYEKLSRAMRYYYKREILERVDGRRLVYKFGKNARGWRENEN
# In short: as §1
# SPI1 = SPI1 (Homo sapiens, UniProt P17947 1-270)
# In short: as §1
# ELK3 = molecular target: T5, ELK3 (Homo sapiens, UniProt P41970 1-407)
# T5 sequence: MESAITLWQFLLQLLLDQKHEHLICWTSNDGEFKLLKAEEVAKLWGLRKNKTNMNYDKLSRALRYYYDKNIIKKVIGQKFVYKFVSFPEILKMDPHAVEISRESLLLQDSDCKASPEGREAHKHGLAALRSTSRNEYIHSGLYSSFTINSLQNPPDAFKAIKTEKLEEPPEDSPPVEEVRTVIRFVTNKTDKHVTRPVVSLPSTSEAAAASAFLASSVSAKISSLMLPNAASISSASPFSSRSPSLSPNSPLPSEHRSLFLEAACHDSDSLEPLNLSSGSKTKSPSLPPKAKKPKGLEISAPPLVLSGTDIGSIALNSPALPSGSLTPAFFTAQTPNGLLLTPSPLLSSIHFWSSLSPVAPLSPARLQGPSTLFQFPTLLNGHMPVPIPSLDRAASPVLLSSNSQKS
# In short: as §1
# ETV5 = ETV5 (Homo sapiens, UniProt P41161 1-510)
# In short: as §1
# SPIC = molecular target: T6, SPIC (Homo sapiens, UniProt Q8N5J4 1-248)
# T6 sequence: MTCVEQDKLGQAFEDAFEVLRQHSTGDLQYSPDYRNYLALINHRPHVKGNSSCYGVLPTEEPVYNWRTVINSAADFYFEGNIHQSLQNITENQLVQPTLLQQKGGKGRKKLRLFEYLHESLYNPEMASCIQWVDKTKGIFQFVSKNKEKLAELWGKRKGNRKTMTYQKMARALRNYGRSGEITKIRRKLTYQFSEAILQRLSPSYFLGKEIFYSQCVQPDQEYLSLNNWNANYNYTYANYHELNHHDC
# In short: as §1
# ELF4 = ELF4 (Homo sapiens, UniProt Q99607 1-663)
# In short: as §1
# ETV1 = ETV1 (Homo sapiens, UniProt P50549 1-477)
# In short: as §1
# ERF = molecular target: T7, ERF (Homo sapiens, UniProt P50548 1-548)
# T7 sequence: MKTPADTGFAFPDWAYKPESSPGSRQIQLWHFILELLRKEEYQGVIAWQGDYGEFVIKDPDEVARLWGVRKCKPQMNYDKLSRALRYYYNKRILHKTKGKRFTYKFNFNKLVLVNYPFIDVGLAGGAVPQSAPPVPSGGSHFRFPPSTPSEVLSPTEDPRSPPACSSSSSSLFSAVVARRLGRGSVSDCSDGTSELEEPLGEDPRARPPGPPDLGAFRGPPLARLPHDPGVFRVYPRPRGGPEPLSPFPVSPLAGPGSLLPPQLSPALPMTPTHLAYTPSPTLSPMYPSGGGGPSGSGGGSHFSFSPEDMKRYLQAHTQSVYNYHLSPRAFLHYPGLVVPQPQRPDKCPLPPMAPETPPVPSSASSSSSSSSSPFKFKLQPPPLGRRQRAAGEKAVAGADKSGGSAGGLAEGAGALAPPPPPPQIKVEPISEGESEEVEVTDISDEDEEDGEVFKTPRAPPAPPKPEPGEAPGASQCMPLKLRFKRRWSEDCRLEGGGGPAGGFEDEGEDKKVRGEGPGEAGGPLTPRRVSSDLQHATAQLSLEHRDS
# In short: as §1
# ETV3L = molecular target: T8, ETV3L (Homo sapiens, UniProt Q6ZN32 1-361)
# T8 sequence: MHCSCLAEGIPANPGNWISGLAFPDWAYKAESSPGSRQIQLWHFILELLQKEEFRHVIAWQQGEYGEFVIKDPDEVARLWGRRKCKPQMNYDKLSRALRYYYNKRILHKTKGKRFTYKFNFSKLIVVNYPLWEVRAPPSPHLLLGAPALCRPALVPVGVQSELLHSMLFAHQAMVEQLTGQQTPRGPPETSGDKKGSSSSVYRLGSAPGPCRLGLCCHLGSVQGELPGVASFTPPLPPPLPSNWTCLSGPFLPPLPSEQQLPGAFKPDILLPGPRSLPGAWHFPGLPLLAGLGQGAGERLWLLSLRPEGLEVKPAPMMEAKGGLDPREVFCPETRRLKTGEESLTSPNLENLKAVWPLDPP
# In short: as §1
# ETS2 = molecular target: T9, ETS2 (Homo sapiens, UniProt P15036 1-469)
# T9 sequence: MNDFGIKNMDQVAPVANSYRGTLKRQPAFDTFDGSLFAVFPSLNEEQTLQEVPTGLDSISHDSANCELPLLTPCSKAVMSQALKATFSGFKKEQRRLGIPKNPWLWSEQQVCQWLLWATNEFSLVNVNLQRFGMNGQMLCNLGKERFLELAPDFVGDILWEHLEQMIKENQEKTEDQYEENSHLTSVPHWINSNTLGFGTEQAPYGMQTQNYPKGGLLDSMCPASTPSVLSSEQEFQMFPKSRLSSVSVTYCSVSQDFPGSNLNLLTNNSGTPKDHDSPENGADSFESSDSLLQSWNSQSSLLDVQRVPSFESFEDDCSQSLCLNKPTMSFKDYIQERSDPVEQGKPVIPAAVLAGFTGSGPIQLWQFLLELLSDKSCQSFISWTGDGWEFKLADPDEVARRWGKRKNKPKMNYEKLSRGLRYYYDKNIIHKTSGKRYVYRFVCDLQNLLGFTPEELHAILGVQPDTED
# In short: as §1
# SPDEF = molecular target: T10, SPDEF (Homo sapiens, UniProt O95238 1-335)
# T10 sequence: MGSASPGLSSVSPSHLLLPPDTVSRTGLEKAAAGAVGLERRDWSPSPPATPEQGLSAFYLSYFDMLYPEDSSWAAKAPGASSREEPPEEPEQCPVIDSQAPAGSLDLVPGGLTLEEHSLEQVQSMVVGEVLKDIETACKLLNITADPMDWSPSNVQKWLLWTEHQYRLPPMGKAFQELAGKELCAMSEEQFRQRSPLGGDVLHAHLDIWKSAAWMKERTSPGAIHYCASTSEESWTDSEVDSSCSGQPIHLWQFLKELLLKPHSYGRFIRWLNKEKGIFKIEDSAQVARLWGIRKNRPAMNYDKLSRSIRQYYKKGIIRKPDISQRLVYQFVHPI
# In short: as §1
# ETV3 = molecular target: T11, ETV3 (Homo sapiens, UniProt P41162-2 1-143)
# T11 sequence: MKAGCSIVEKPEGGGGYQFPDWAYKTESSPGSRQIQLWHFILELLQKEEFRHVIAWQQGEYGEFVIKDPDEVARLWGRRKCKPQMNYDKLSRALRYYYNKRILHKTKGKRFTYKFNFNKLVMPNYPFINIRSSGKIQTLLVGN
# In short: as §1
# ETV6 = ETV6 (Homo sapiens, UniProt P41212 1-452)
# In short: as §1
# Chain of ELF4 (Q99607 whole entry): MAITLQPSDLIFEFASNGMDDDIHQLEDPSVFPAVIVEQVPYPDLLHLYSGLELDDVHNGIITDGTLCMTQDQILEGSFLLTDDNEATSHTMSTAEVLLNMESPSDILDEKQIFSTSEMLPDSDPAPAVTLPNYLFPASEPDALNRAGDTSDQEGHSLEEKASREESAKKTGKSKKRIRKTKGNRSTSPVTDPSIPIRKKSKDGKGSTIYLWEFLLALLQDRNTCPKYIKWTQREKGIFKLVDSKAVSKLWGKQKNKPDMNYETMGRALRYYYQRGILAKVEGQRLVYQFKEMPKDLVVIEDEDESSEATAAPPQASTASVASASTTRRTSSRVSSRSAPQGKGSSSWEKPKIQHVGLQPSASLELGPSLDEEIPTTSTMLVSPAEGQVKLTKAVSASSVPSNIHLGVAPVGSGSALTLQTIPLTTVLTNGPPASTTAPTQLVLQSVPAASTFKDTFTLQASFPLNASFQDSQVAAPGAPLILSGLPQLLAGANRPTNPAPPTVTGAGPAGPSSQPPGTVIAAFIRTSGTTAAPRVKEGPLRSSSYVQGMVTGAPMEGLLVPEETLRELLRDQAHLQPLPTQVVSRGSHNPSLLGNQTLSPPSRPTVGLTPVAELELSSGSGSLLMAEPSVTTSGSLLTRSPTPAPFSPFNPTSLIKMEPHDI
# Chain of ETV5 (P41161 whole entry): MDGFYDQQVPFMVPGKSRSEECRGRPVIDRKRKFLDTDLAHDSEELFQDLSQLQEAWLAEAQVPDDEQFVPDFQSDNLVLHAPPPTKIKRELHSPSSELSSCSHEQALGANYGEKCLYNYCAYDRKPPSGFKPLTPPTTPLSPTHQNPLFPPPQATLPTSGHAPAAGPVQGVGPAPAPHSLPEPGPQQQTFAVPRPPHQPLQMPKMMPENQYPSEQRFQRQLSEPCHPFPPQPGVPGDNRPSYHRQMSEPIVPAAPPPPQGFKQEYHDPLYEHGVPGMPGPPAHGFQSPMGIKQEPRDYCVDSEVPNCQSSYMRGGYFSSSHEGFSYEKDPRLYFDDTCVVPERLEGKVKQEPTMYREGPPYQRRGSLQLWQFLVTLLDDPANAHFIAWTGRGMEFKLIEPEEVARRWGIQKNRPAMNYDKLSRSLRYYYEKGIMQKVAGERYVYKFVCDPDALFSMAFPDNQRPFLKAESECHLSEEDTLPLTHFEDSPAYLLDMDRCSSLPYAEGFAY
# Chain of ETV1 (P50549 whole entry): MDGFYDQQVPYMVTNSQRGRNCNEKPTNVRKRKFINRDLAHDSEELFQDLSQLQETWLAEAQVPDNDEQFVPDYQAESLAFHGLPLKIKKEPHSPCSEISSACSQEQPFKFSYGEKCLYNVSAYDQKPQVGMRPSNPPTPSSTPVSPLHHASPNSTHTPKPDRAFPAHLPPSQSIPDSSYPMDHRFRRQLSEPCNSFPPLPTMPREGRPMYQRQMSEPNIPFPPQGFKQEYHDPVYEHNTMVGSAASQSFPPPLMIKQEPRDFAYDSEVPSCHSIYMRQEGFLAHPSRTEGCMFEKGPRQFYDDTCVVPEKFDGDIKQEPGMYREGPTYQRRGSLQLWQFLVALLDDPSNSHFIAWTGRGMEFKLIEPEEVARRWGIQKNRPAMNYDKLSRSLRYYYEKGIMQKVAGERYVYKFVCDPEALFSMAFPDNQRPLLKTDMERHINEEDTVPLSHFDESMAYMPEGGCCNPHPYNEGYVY
# Chain of ETV6 (P41212 whole entry): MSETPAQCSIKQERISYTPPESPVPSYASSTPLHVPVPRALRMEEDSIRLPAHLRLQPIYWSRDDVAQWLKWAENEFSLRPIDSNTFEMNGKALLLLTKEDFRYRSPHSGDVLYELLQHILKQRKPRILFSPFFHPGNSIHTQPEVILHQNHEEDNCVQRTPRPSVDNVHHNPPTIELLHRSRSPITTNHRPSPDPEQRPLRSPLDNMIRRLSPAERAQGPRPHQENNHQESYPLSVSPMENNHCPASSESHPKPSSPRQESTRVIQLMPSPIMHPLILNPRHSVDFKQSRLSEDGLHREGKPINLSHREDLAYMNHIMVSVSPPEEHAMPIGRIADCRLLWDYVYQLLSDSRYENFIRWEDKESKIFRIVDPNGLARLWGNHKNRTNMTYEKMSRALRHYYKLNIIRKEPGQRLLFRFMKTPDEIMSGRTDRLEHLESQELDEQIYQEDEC
# Chain of ELF1 (P32519 whole entry): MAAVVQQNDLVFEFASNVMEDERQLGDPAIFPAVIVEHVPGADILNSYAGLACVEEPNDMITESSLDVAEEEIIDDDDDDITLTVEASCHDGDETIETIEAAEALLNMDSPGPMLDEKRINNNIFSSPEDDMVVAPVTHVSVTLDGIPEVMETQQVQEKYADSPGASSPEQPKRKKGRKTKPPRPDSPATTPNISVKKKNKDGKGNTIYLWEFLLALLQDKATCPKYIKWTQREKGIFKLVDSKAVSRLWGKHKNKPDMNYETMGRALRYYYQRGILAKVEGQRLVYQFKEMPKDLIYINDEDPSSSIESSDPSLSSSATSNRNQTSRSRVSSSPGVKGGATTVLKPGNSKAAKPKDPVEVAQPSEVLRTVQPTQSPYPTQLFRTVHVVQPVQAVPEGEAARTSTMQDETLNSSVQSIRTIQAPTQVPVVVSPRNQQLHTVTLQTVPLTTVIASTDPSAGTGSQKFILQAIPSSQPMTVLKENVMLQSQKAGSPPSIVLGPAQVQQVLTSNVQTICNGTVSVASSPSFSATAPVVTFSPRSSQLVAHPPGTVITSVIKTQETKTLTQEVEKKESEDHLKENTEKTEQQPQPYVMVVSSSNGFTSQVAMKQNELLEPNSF
sequence,measurement,setting,value
GTTACG,binding signal,FLI1,"1.08 fold enrichment (6-mer frequency, TF over GST control)"
same,binding signal,GABPA,"1.01 fold enrichment (6-mer frequency, TF over GST control)"
same,binding signal,ERG,"1.01 fold enrichment (6-mer frequency, TF over GST control)"
same,binding signal,ELF1,"1.07 fold enrichment (6-mer frequency, TF over GST control)"
same,binding signal,EHF,"1.03 fold enrichment (6-mer frequency, TF over GST control)"
same,binding signal,SPI1,"1.01 fold enrichment (6-mer frequency, TF over GST control)"
same,binding signal,ELK3,"1.01 fold enrichment (6-mer frequency, TF over GST control)"
same,binding signal,ETV5,"1.03 fold enrichment (6-mer frequency, TF over GST control)"
same,binding signal,SPIC,"1.05 fold enrichment (6-mer frequency, TF over GST control)"
same,binding signal,ELF4,"1.02 fold enrichment (6-mer frequency, TF over GST control)"
same,binding signal,ETV1,"1.07 fold enrichment (6-mer frequency, TF over GST control)"
same,binding signal,ERF,"1.06 fold enrichment (6-mer frequency, TF over GST control)"
same,binding signal,ETV3L,"1.14 fold enrichment (6-mer frequency, TF over GST control)"
same,binding signal,ETS2,"1.06 fold enrichment (6-mer frequency, TF over GST control)"
same,binding signal,SPDEF,"1.04 fold enrichment (6-mer frequency, TF over GST control)"
same,binding signal,ETV3,"1.04 fold enrichment (6-mer frequency, TF over GST control)"
same,binding signal,ETV6,"1.09 fold enrichment (6-mer frequency, TF over GST control)"
